From the supplement of paper PMC10849652
About 7,900 targets were measured; listed, in parts, are those with a hit and a random draw of the rest. About 0.6% of all pairs of compound and target were hits.

Assays:
Assay in all cases: log2 fold change, soluble protein after heating vs DMSO (PISA); higher = thermal stabilisation; K562 cells, 10 uM, 30 min; active = over 0.2 and 3.5 SD of the protein, either way, in both replicates (recomputed)
[1] = compound: NC(=O)Nc1cc(-c2cccc(F)c2)sc1C(=O)N[C@H]1CCCNC1
In short: (§1)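 K562 cells at 2×10^6 cells/mL were treated with 10 μM compound for 30 min. Aliquots were heated for 3 min across 48°C-58°C, pooled, and extracted in PBS with 0.5% NP-40 at 4°C; soluble protein was the supernatant after 21,000xg for 90 min. Soluble protein was quantified by TMTpro 16plex LC-MS/MS with channel sums equalised, and reported as log2 fold change in thermal stability against DMSO controls, with values from duplicates.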

[2] = compound: NC(=O)c1cnc(N[C@@H]2CCCC[C@@H]2N)nc1Nc1cccc(-n2nccn2)c1
In short: as §1

[3] = compound: NC1(c2ccc(-c3nc4ccn5c(=O)[nH]nc5c4cc3-c3ccccc3)cc2)CCC1
In short: as §1

[4] = compound: NCC(=O)Nc1ccc(-n2nc(C(F)(F)F)cc2-c2ccc3c(ccc4ccccc43)c2)cc1
In short: as §1

entinostat = compound: Nc1ccccc1NC(=O)c1ccc(CNC(=O)OCc2cccnc2)cc1 [entinostat]
In short: as §1

vorinostat = compound: O=C(CCCCCCC(=O)Nc1ccccc1)NO [vorinostat]
In short: as §1

citarinostat = compound: O=C(CCCCCCNC(=O)c1cnc(N(c2ccccc2)c2ccccc2Cl)nc1)NO [citarinostat]
In short: as §1

silmitasertib = compound: O=C(O)c1ccc2c(c1)nc(Nc1cccc(Cl)c1)c1ccncc12 [silmitasertib]
In short: as §1

[5] = compound: O=C1NC(=O)C(c2cnc3ccccn23)=C1c1cn2c3c(cc(F)cc13)CN(C(=O)N1CCCCC1)CC2
In short: as §1

[6] = compound: c1cc(OCCN2CCCCC2)cc(-c2n[nH]c3ccc(-c4nnc[nH]4)cc23)c1
In short: as §1

Measured: log2 fold change

HMGCR isoform 3 (UniProt P04035)
Chain of UniProt P04035 (P04035 whole entry, looked up): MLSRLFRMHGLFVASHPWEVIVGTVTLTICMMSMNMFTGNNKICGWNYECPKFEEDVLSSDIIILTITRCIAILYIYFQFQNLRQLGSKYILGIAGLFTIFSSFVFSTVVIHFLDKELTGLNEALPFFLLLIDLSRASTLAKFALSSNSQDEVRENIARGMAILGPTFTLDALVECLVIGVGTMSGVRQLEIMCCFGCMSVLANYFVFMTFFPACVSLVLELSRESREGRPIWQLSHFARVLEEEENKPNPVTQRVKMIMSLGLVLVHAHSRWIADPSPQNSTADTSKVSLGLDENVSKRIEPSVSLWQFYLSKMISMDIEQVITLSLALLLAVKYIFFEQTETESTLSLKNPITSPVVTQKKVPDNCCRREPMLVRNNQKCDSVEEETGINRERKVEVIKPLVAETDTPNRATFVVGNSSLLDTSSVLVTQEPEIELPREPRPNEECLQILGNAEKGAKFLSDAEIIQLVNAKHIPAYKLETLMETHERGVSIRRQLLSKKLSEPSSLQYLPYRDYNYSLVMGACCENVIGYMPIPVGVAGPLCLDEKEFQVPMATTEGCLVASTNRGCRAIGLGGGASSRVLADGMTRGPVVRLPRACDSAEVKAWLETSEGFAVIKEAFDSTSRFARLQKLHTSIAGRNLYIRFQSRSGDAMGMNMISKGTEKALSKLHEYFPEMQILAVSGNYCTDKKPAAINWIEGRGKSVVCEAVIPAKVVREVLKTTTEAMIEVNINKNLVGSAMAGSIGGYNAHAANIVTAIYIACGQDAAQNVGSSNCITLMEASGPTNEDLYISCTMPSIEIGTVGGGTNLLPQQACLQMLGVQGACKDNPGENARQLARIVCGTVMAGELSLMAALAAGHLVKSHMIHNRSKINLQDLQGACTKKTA
inactive: [1] 0.184 | [2] -0.115 | [3] 0.048 | [4] -0.022 | entinostat 0.082 | vorinostat -0.019 | citarinostat -0.175 | silmitasertib -0.08 | [5] 0.15 | [6] 0.081

GTF3A (UniProt Q92664)
inactive: [1] -0.04 | [2] -0.095 | [3] 0.046 | [4] -0.098 | entinostat -0.013 | vorinostat 0.026 | citarinostat 0.06 | silmitasertib 0.043 | [5] 0.011 | [6] -0.072

FRA10AC1 isoform 3 (UniProt Q70Z53)
inactive: [1] -0.069 | [2] 0.114 | [3] -0.121 | [4] -0.077 | entinostat 0.019 | vorinostat 0.065 | citarinostat 0.08 | silmitasertib 0.129 | [5] -0.091 | [6] -0.232

FERMT3 (UniProt Q86UX7)
inactive: [1] -0.055 | [2] -0.107 | [3] -0.106 | [4] -0.065 | entinostat 0.032 | vorinostat 0.026 | citarinostat 0.067 | silmitasertib -0.001 | [5] -0.048 | [6] -0.02

FKBP3 (UniProt Q00688)
Chain of UniProt Q00688 (Q00688 whole entry, looked up): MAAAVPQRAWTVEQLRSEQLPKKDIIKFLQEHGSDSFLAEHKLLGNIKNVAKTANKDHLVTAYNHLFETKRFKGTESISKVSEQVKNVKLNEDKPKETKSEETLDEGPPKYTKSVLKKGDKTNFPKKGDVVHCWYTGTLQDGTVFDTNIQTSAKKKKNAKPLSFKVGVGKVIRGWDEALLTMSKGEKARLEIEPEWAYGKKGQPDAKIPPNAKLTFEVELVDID
inactive: [1] 0.042 | [2] 0.019 | [3] 0.02 | [4] 0.037 | entinostat 0.016 | vorinostat 0.007 | citarinostat 0.009 | silmitasertib -0.034 | [5] -0.02 | [6] 0.054

FUBP3 (UniProt Q96I24)
Chain of UniProt Q96I24 (Q96I24 whole entry, looked up): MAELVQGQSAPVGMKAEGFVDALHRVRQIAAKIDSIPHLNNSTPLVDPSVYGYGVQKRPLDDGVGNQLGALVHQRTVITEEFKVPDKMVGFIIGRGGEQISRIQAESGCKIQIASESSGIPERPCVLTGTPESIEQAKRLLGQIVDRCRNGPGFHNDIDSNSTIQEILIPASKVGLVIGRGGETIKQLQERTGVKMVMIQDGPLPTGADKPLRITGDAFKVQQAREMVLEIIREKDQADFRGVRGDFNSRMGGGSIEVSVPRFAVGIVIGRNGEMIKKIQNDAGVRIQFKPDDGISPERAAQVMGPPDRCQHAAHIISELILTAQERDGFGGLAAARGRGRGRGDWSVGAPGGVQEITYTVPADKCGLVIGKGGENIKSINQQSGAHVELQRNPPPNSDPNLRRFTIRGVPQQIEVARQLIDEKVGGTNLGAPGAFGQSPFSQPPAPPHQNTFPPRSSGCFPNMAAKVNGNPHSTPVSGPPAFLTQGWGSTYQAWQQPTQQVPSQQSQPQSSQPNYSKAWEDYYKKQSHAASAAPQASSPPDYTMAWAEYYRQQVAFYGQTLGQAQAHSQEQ
inactive: [1] -0.023 | [2] 0.024 | [3] -0.048 | [4] -0.011 | entinostat 0.003 | vorinostat 0.062 | citarinostat -0.005 | silmitasertib 0.045 | [5] 0.186 | [6] 0.006

FCHO1 (UniProt O14526)
Chain of UniProt O14526 (O14526 whole entry, looked up): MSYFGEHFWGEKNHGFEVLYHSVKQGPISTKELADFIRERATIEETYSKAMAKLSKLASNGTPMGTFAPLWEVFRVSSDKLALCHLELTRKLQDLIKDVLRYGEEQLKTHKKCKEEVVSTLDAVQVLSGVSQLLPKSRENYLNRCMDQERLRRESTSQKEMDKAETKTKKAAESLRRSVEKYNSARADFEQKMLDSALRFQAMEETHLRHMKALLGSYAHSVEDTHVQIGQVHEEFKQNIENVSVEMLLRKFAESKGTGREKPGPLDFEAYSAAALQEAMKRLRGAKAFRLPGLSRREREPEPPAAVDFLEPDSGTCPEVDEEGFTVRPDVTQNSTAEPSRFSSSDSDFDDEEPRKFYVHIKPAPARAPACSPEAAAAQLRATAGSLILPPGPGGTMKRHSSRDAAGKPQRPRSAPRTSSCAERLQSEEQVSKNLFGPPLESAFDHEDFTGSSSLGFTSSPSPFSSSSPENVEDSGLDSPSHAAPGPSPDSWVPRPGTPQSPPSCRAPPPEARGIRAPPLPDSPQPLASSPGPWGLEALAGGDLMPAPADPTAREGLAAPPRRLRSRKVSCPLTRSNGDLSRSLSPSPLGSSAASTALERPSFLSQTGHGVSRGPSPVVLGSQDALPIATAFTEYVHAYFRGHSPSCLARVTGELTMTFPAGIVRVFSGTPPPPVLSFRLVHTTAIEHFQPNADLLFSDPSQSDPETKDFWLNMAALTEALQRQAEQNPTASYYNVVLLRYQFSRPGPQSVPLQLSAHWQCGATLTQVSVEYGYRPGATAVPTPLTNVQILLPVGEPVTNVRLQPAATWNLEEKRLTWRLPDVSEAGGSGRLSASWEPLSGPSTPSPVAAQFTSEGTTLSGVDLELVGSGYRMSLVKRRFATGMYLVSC
inactive: [1] -0.001 | [2] -0.21 | [3] -0.119 | [4] 0.054 | entinostat -0.032 | citarinostat -0.086 | silmitasertib -0.24 | [5] -0.102 | [6] 0.302

GIGYF2 (UniProt Q6Y7W6)
Chain of UniProt Q6Y7W6 (Q6Y7W6 whole entry, looked up): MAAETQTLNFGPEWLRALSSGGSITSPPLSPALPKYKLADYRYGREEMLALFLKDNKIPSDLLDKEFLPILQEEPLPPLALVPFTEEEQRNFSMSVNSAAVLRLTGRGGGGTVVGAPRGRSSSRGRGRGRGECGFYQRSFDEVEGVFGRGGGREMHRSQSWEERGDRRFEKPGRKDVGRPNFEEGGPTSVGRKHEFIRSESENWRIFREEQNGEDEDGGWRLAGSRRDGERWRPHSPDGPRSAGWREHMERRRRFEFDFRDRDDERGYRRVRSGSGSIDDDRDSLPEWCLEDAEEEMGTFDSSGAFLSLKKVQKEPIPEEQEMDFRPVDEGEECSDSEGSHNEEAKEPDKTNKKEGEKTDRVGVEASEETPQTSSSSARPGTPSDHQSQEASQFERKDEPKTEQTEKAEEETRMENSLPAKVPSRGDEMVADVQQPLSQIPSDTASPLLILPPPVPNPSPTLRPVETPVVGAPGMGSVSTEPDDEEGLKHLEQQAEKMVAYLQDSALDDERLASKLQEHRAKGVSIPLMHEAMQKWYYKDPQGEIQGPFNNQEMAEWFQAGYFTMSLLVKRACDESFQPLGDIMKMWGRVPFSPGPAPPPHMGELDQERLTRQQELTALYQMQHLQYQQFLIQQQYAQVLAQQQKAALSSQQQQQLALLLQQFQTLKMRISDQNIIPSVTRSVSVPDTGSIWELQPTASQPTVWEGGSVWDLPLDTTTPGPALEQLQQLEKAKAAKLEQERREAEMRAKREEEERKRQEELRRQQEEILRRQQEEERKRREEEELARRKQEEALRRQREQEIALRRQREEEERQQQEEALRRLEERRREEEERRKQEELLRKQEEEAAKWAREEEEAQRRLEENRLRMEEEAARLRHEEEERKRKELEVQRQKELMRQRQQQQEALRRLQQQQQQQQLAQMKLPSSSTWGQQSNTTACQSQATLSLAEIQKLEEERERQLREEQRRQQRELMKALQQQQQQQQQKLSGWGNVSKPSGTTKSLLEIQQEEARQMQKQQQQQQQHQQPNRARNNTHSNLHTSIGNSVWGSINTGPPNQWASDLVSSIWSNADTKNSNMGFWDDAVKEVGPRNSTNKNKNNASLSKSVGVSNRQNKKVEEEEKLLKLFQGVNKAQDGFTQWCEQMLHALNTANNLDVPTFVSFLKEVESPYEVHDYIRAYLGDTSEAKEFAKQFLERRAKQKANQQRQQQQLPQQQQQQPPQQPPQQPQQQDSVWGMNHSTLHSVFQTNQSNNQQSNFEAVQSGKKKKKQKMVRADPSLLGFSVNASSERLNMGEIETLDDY
inactive: [1] -0.102 | [2] -0.062 | [3] -0.046 | [4] -0.079 | entinostat 0.024 | vorinostat 0.103 | citarinostat 0.06 | silmitasertib -0.004 | [5] -0.016 | [6] -0.065

GLUL (UniProt P15104)
Chain of UniProt P15104 (P15104 whole entry, looked up): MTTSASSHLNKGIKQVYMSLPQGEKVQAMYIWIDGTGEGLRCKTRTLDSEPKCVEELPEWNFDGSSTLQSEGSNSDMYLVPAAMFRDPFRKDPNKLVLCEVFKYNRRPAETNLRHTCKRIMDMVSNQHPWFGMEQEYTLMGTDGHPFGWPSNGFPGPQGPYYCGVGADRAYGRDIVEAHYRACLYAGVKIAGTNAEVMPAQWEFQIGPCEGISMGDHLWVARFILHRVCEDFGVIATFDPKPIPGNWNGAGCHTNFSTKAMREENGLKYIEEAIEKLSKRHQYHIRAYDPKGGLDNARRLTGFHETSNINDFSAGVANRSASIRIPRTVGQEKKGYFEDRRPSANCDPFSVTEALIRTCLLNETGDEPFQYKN
inactive: [1] 0.059 | [2] -0.104 | [3] 0.061 | [4] 0.018 | entinostat -0.009 | vorinostat 0.04 | citarinostat -0.024 | silmitasertib 0.032 | [5] -0.012 | [6] -0.087

HBA1 (UniProt P69905)
Chain of UniProt P69905 (P69905 whole entry, looked up): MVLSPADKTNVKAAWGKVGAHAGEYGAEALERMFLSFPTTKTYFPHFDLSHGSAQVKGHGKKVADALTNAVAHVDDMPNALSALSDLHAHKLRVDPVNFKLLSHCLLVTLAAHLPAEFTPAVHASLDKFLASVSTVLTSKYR
inactive: [1] 0.016 | [2] 0.032 | [3] 0.003 | [4] 0.103 | entinostat 0.059 | vorinostat -0.031 | citarinostat 0.007 | silmitasertib -0.036 | [5] -0.037 | [6] 0.012

GDI1 (UniProt P31150)
inactive: [1] -0.018 | [2] -0.066 | [3] -0.051 | [4] -0.04 | entinostat -0.016 | vorinostat 0.022 | citarinostat 0.014 | silmitasertib -0.012 | [5] -0.037 | [6] -0.04

GATA1 (UniProt P15976)
Chain of UniProt P15976 (P15976 whole entry, looked up): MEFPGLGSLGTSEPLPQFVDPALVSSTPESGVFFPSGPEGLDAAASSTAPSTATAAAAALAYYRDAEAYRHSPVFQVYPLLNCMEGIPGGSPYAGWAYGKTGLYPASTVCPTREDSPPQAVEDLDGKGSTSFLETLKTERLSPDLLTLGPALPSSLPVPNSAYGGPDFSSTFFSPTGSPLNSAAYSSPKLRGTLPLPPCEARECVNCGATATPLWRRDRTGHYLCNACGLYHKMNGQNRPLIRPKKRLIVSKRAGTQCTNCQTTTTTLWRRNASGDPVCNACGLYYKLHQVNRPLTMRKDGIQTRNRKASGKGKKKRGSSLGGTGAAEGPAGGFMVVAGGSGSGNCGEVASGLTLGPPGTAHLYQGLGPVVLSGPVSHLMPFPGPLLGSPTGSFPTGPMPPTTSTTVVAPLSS
inactive: [1] 0.009 | [2] 0.012 | [3] -0.018 | [4] 0.059 | entinostat -0.084 | vorinostat -0.164 | citarinostat -0.166 | silmitasertib 0.065 | [5] -0.039 | [6] -0.096

GYG1 (UniProt P46976)
inactive: [1] 0.012 | [2] -0.017 | [3] 0.075 | [4] 0.134 | entinostat -0.019 | vorinostat -0.056 | citarinostat -0.011 | silmitasertib 0.049 | [5] 0.037 | [6] -0.057

HMGN1 (UniProt P05114)
Chain of UniProt P05114 (P05114 whole entry, looked up): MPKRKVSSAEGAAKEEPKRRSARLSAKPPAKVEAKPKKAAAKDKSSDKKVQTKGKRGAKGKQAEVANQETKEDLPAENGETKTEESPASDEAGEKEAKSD
inactive: [1] 0 | [2] 0.024 | [3] 0.144 | [4] 0.03 | entinostat -0.053 | vorinostat -0.048 | citarinostat -0.096 | silmitasertib 0.037 | [5] -0.003 | [6] -0.023

HNRNPUL1 (UniProt Q9BUJ2)
inactive: [1] -0.059 | [2] 0.028 | [3] -0.081 | [4] -0.059 | entinostat -0.012 | vorinostat 0.03 | citarinostat 0.002 | silmitasertib 0.034 | [5] 0.08 | [6] -0.046
